In PubChem BioAssay (NCATS):
A number with no mark means an inactive call. Inconclusive results are not listed. A call without a number means that no potency is given here. The source made the active and inactive calls. Unless noted, calls come from the whole dose curve; as a rule, active = well fitted curve in the direction sought with a large enough effect; inconclusive = small, poorly fitted or top-dose-only effect, or another doubt; inactive = no such curve, though single readings can be large; an effect the other way counts as inactive or inconclusive.

Assays:
[1] = biological target: Cytochrome P450 1A2 (Homo sapiens) (UniProt P05177); test: p450-cyp1a2 (AID 410; calls by dose curve; note: potency is the fitted concentration of half-maximal effect)
Method in brief: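 Inhibition was calculated relative to 57 uM furafylline (full inhibition). The reaction used human CYP1A2 at 20nM with Luciferin-ME at its Km, 100uM, driven by an NADPH-regenerating system for 60 min at room temperature.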

[2] = biological target: Glucocorticoid receptor (Homo sapiens) (UniProt P04150); test: GR-GFP Redistribution (AID 450;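 active = compounds whose dose series gives a full or clear partial fitted curve of increased nuclear translocation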; note: potency is the fitted concentration of half-maximal effect); settings: U2OS GR-GFP nuclear translocation, laser cytometry, 2 h
[3] = biological target: Glucocorticoid receptor (Homo sapiens) (UniProt P04150); test: GR-EFC Redistribution (AID 451; calls by dose curve; note: potency is the fitted concentration of half-maximal effect); settings: CHO-K1 GR-EFC translocation, beta-gal luminescence, 2 h
Method in brief: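 Translocation of GR-ED fusion to nuclear EA restores b-gal, read by luminescence after 1 h room-temperature detection. Engineered CHO-K1 biosensor cells, 1,000/well, exposed 2 h at 37 C to titrations up to 46 uM final.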

[4] = biological target: Mitogen-activated protein kinase 10 (Mus musculus) (UniProt Q61831); test: JNK3 AlphaScreen Assay (AID 530; active = well fitted curve in either direction with a large enough effect, not every such curve was filed as active;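 note: kinase came from lysate of stimulated human HepG2 cells; potency is the fitted concentration of half-maximal effect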)
Method in brief: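 Room-temperature AlphaScreen kinase assay; pre-activated HepG2 lysate as JNK3 source, biotin-GST-cJun(1-79) substrate, 10 uM ATP, compound 15 min preincubation.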

[5] = biological target: Cytochrome P450 2C9 (Homo sapiens) (UniProt P11712); test: qHTS Assay for Inhibitors and Substrates of Cytochrome P450 2C9 (AID 883); note: potency is the fitted concentration of half-maximal effect; nearly all actives have a fitted effect of over 60% in size
Method in brief: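 Inhibition of CYP2C9 is scored as loss of luminescence, with 57uM sulphaphenazole defining 100% inhibition. Substrate Luciferin-H is used at 100uM, equal to its KM; enzyme at 10nM in 25mM KPO4, 60 min at 37C with NADPH regeneration.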

[6] = biological target: Cytochrome P450 3A4 (Homo sapiens) (UniProt P08684); test: qHTS Assay for Activators of Cytochrome P450 3A4 (AID 885); note: nearly all actives have a fitted effect of over 65% in size
Method in brief: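 Human CYP3A4 (20 nM) with Luciferin-PPXE at 25 uM (its KM) in 200 mM KPO4; 10 min compound preincubation, then NADPH regeneration and 60 min reaction at RT. Luciferin read by luminescence; normalized to 57 uM ketoconazole full inhibition.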

[7] = biological target: Cytochrome P450 2D6 (Homo sapiens) (UniProt P10635); test: qHTS Assay for Inhibitors and Substrates of Cytochrome P450 2D6 (AID 891); note: potency is the fitted concentration of half-maximal effect; nearly all actives have a fitted effect of over 60% in size
Method in brief: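 Human CYP2D6 (5 nM) with 30 uM Luciferin-ME EGE (at Km) in 100 mM KPO4, compound preincubated 10 min, then NADPH regeneration system for 60 min at room temperature. Luciferin read by luminescence; normalized to 1.43 uM quinidine.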

[8] = biological target: Cytochrome P450 2C19 (Homo sapiens) (UniProt P33261); test: qHTS Assay for Inhibitors and Substrates of Cytochrome P450 2C19 (AID 899); note: potency is the fitted concentration of half-maximal effect; nearly all actives have a fitted effect of over 60% in size
Method in brief: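 5nM enzyme + 10uM Luciferin-H EGE (=KM), 50mM KPO4; cpd pin-transferred, 10 min 37C; NADPH regen, 60 min 37C; stopped w/ luciferin detection reagent, 20 min; luminescence. Normalized to 57uM ketoconazole (AC100).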

[9] = biological target: DNA dC->dU-editing enzyme APOBEC-3G (Homo sapiens) (UniProt Q9HC16); test: qHTS for inhibitors of Vif-A3G interactions: Validation (AID 588379)
Method in brief: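 HeLa cells stably expressing Vif and A3G-eYFP, 700 cells/well, incubated overnight at 37 deg C, then exposed to compound overnight at 37 deg C. Inhibition of Vif-mediated degradation read as increased yellow fluorescence (Ex 488/Em 500-530) by laser-scanning cytometry.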

[10] = biological target: Furin (Homo sapiens) (UniProt P09958); test: Furin counterscreen qHTS for Zika virus inhibitors (AID 1347149); note: nearly all actives have a fitted effect of over 70% in size; note: potency is the fitted concentration of half-maximal effect
Method in brief: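 Fluorogenic cleavage of BOC-RVRR-AMC (2 microM final, Km ~15 µM) was monitored (ex 340, em 450 nm) at 37C after 15 min RT preincubation of 5 nM furin with compounds in HEPES pH 7.0 buffer with CaCl2 and Triton X-100. Percent inhibition was fitted to a 4-parameter Hill curve.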

[11] = Confirmatory screen NINDS Rhodamine qHTS for Zika virus inhibitors (AID 1347161); note: nearly all actives have a fitted effect of over 60% in size; note: potency is the fitted concentration of half-maximal effect
Method in brief: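 Percent inhibition, normalized to uninhibited and enzyme-free controls, is fitted to a 4-parameter Hill equation. Fluorescence change comes from a 15-min cleavage of 1.5 microM bis-peptide Rhodamine110 substrate by 25 nM linked NS2B-NS3 at room temperature.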

[12] = test system: Zika virus NS2B-NS3 protease (linked); test: 384 well plate NINDS AMC confirmatory qHTS for Zika virus inhibitors (AID 1347163); note: nearly all actives have a fitted effect of over 50% in size; note: potency is the fitted concentration of half-maximal effect
Method in brief: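 Linked protease 5/30/60 nM final; cpds up to 1 mM final, ~15 min preinc. Substrate Ac-VKTGKR-AMC 30 microM final. RT, dark, 25 min; FI ex 355/em 460; normalized to no-enzyme/no-inhibitor ctrls.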

[13] = test system: Zika virus NS2B-NS3 protease (linked construct); test: 384 well plate NINDS Rhodamine confirmatory qHTS for Zika virus inhibitors (AID 1347164); note: potency is the fitted concentration of half-maximal effect; nearly all actives have a fitted effect of over 65% in size
Method in brief: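 Cleavage of Ac-LKRR-Rhodamine 110 (10 microM final) by linked protease (final 5, 30 or 60 nM) was followed as fluorescence at 485/538 nm after 25 min, room temperature, dark. Compounds preincubated ~15 min.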

[14] = Vero cells viability qHTS for Zika virus inhibitors (AID 1347167)
Method in brief: (§1)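 Compounds were tested in concentration series on cells grown in DMEM containing 4% FBS. After 24 to 48 hours, cellular ATP was measured by luminescence with CellTiter Glo.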

[15] = HepG2 cells viability qHTS for Zika virus inhibitors (AID 1347168)
Method in brief: as §1

[16] = Tertiary RLuc qRT-PCR qHTS assay for Zika virus inhibitors (AID 1347169); note: nearly all actives have a fitted effect of over 55% in size; note: potency is the fitted concentration of half-maximal effect
Method in brief: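 Inhibition of ZIKV-RLuc replication in Vero cells, read as Renilla luminescence 1-1.5 hrs after live-cell substrate addition, following 48-72 hrs infection at MOI 1-2 in presence of compound.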

[17] = Primary qHTS for small molecule stabilizers of the endoplasmic reticulum resident proteome: Secreted ER Calcium Modulated Protein (SERCaMP) assay (AID 1508630)
Method in brief: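 GLuc-SERCaMP-expressing SH-SY5Y cells, pretreated 16 h with compound, are challenged with thapsigargin to empty ER calcium stores; after 4 h, coelenterazine is added directly to the medium and luminescence is imaged.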

[18] = biological target: Rap guanine nucleotide exchange factor 3 (Homo sapiens) (UniProt O95398); test: Confirmatory qHTS for antagonist of cAMP-regulated guanine nucleotide exchange factor 3 (EPAC1) (AID 1645880); note: potency is the fitted concentration of half-maximal effect; nearly all actives have a fitted effect of over 55% in size
Method in brief: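 Nucleotide exchange uses 100 nM EPAC1, 250 nM RAP1B-BODIPY-GDP and 50 uM GDP, with compounds in a concentration-titration series. After 5 min at room temperature, fluorescence (480 nm ex/540 nm em) is read every 5 min for 30 min. Data are normalized to control ATA and DMSO.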

[19] = biological target: Rap guanine nucleotide exchange factor 3 (Homo sapiens) (UniProt O95398); test: Confirmatory qHTS for agonist of cAMP-regulated guanine nucleotide exchange factor 3 (EPAC1) (AID 1645881);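 note: EPAC1 catalysed release of BODIPY-GDP from Rap1B seen as fluorescence loss; nearly all actives have a fitted effect of over 75% in size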
[20] = biological target: Glutathione peroxidase 1 (Homo sapiens) (UniProt P07203); test: Primary qHTS Assay for Inhibitors of Recombinant Selenoprotein Glutathione Peroxidase 1 (GPX1) (AID 1845191); note: nearly all actives have a fitted effect of over 65% in size
Method in brief: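 10 nM GPX1 + cpd, 30 min RT; start w/ 1 mM GSH, 0.5 mM cumene hydroperoxide, 0.5 mM NADPH, 100 nM GR, 0.01% BSA; buffer 50 mM Tris-HCl pH 7.5, 2 mM EDTA, 150 mM NaCl; Fl 340/450, 0 & 15 min.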

[21] = ZIKV-mCherry secondary qHTS for Zika virus inhibitors (AID 1347158); note: top concentration of the series differs between compounds
Method in brief: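 After overnight seeding at 37 °C, Vero cells receive compound and then ZIKV-mCherry (MOI 1). Following 48-72 h infection, cells are fixed, counterstained with Hoechst, and imaged; percent infected cells is derived from an mCherry intensity cut-off of 450 RFU.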

Chain of Furin (Homo sapiens) (P09958 whole entry, looked up): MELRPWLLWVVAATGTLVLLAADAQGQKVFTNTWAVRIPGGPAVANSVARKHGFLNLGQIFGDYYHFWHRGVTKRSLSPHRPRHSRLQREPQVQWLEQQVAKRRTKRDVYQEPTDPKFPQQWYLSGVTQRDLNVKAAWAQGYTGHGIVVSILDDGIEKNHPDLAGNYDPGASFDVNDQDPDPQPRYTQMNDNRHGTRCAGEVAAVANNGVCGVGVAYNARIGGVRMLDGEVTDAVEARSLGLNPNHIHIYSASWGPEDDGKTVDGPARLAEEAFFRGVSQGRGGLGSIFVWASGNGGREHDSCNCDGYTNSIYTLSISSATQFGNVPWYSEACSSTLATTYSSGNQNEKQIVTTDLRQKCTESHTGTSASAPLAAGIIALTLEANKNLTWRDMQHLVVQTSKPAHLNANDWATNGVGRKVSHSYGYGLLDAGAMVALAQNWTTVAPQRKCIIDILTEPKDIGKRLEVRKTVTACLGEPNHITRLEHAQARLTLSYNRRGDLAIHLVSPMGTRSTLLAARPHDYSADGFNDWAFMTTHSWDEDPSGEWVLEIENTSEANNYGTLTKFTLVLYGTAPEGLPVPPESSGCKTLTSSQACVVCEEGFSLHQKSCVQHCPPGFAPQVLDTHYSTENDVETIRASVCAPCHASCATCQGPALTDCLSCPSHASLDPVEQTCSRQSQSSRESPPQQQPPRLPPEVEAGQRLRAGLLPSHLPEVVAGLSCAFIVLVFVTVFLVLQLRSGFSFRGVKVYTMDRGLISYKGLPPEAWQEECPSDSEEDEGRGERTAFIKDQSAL
Chain of Glucocorticoid receptor (Homo sapiens) (P04150 whole entry, looked up, the tested form may be a part): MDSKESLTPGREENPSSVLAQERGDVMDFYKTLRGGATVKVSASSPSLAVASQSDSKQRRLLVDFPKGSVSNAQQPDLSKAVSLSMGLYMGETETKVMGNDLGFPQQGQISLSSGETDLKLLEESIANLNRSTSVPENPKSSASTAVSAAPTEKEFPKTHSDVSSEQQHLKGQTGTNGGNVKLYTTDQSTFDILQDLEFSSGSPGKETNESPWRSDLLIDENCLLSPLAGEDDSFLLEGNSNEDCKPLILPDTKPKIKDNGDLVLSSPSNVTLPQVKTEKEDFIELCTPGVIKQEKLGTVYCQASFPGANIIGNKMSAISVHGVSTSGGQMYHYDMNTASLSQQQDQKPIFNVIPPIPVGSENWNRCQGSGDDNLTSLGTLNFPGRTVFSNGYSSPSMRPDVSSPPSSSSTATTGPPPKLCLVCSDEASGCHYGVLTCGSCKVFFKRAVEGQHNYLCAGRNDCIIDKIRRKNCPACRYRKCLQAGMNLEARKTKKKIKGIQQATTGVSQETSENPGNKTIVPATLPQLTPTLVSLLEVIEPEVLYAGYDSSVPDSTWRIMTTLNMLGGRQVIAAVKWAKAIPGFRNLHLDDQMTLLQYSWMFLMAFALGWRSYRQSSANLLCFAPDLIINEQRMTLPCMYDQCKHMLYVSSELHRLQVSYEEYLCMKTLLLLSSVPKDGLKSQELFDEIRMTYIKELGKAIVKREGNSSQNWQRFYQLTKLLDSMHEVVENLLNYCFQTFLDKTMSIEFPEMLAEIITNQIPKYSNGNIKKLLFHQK
Chain of Rap guanine nucleotide exchange factor 3 (Homo sapiens) (O95398 whole entry, looked up): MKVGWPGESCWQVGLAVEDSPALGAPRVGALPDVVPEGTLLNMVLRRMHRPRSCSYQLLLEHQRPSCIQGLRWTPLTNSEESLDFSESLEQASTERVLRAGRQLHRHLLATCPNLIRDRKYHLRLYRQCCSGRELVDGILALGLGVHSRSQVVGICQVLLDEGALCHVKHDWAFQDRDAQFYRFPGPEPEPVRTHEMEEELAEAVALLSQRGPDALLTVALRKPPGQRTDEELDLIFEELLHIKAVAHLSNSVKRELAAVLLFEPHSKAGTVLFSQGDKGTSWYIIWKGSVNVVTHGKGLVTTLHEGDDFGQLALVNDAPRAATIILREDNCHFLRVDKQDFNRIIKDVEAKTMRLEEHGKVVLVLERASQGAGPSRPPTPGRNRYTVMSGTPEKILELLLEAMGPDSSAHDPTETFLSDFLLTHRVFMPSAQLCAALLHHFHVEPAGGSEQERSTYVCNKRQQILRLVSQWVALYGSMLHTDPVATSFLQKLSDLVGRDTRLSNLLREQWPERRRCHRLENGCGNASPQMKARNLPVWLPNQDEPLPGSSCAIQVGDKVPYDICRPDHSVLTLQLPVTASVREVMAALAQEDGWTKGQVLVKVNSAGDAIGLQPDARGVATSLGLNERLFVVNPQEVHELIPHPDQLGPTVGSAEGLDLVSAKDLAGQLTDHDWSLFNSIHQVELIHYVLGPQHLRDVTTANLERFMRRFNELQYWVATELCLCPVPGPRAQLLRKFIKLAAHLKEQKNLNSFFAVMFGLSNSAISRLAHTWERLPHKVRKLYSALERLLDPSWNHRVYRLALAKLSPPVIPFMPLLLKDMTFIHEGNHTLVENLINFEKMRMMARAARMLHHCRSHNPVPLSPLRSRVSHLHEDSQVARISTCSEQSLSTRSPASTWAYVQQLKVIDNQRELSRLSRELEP
Chain of DNA dC->dU-editing enzyme APOBEC-3G (Homo sapiens) (Q9HC16 whole entry, looked up): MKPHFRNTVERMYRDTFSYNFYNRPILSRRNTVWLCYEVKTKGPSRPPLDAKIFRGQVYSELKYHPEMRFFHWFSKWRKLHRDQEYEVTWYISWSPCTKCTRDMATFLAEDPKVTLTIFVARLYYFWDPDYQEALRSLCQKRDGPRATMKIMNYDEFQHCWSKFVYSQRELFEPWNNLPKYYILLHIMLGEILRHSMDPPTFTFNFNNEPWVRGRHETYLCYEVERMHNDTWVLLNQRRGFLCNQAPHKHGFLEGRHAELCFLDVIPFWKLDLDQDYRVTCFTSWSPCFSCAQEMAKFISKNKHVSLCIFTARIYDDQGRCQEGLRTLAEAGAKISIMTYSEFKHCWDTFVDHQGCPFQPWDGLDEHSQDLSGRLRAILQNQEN
Chain of Cytochrome P450 2C9 (Homo sapiens) (P11712 whole entry, looked up): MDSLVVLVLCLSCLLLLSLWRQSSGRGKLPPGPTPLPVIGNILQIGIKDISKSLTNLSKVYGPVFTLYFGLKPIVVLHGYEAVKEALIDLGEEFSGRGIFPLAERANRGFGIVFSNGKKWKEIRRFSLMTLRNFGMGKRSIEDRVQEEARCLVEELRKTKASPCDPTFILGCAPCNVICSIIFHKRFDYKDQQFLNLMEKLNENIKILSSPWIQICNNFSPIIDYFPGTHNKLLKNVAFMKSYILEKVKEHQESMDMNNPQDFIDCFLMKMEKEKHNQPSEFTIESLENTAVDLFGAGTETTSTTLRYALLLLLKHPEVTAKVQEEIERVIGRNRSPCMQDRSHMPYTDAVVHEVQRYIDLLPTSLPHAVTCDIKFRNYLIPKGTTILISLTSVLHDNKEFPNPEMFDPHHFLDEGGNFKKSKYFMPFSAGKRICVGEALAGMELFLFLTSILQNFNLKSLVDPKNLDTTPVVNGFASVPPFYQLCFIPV
Chain of Cytochrome P450 3A4 (Homo sapiens) (P08684 whole entry, looked up): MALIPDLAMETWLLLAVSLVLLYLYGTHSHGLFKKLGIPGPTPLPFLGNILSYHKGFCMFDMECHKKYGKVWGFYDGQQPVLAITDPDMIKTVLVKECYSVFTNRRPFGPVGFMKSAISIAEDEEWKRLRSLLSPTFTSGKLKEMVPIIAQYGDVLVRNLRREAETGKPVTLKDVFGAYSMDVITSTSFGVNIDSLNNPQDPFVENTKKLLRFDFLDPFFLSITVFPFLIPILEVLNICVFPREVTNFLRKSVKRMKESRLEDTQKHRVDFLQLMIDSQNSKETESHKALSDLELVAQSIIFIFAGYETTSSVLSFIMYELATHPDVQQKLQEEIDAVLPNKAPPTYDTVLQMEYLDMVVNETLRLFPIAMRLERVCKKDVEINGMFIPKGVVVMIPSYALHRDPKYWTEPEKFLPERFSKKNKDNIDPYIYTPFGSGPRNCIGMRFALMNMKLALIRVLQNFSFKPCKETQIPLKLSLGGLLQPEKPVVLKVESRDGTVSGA
Chain of Cytochrome P450 2C19 (Homo sapiens) (P33261 whole entry, looked up): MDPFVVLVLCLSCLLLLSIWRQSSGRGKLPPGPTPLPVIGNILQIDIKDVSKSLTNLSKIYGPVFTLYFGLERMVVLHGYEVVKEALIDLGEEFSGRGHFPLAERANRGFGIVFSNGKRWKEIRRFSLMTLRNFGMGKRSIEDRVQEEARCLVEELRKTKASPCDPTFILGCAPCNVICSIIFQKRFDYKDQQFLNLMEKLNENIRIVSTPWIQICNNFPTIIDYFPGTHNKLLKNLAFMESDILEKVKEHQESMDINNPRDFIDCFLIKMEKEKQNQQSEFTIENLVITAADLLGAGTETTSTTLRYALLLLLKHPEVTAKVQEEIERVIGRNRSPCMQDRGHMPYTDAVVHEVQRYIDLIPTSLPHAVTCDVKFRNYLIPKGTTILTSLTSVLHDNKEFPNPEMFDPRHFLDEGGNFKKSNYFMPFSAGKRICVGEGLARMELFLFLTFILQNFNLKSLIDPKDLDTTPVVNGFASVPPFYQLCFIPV
Chain of Glutathione peroxidase 1 (Homo sapiens) (P07203 whole entry, looked up): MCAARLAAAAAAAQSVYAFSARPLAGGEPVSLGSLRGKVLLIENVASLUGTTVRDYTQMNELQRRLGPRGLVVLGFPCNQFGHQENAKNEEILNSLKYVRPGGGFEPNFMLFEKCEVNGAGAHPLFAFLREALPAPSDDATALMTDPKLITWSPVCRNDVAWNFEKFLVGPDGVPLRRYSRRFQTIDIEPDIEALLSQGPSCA

C=CC(C)(C)c1[nH]c2ccccc2c1C1=C(O)C(=O)C(c2c[nH]c3c(CC=C(C)C)cccc23)=C(O)C1=O
Potency [1]: 25.1 µM (active)
Potency [2]: > 46 µM
Potency [3]: > 46 µM
Potency [4]: 6.31 µM (active)
Potency [5]: 7.94 µM (active)
Potency [6]: inactive
Potency [7]: 0.0063 µM (active)
Potency [8]: 1.26 µM (active)
Potency [9]: inactive
Potency [10]: inactive
Potency [11]: 49.4 µM (active)
Potency [12]: 11.2 µM (active)
Potency [13]: 0.631 µM (active)
Potency [14]: inactive
Potency [15]: inactive
Potency [16]: inactive
Potency [17]: inactive
Potency [18]: 4.98 µM (active)
outcome [19]: inactive
Potency [20]: inactive

Cc1cccc(C(=O)Nc2ccc(C(=O)OCc3cc(=O)n4c5c(sc4n3)CCCC5)cc2)c1
Potency [10]: 46.9 µM (active)
Potency [11]: inactive
Potency [16]: inactive

O=C(O)COc1ccccc1C1Nc2ccccc2-c2nnc(SCc3ccc(Cl)cc3)nc2O1 (stereo not drawn)
Potency [10]: inactive
Potency [21]: inactive
Potency [12]: 316 µM (active)
Potency [13]: 224 µM (active)
Potency [16]: inactive

O=C(Nc1ccc(C(=O)OCc2cc(=O)n3c4c(sc3n2)CCCC4)cc1)c1ccc(F)cc1
Potency [10]: 66.3 µM (active)
Potency [21]: inactive
Potency [12]: inactive
Potency [16]: inactive

COC(=O)c1ccc(NC(=O)CSc2ncc3c(n2)-c2cc(Cl)ccc2N(Cc2ccccc2)S3(=O)=O)cc1
Potency [10]: 83.5 µM (active)
Potency [21]: inactive
Potency [12]: inactive

O=C(O)COc1ccc(-c2nccc3c2C(=O)N(Cc2cccc(C(F)(F)F)c2)CC(COc2ccccc2)O3)cc1 (stereo not drawn)
Potency [10]: inactive
Potency [21]: inactive
Potency [13]: 39.8 µM (active)
Potency [16]: inactive

Cc1oc2c(cc(NS(=O)(=O)c3ccc(C(C)C)cc3)c3ccccc32)c1C(=O)OCc1ccccc1
Potency [10]: inactive
Potency [21]: inactive
Potency [12]: inactive

CC1OC(OC2C(O)CC(OC3C(O)CC(OC4CCC5(C)C(CCC6C5CC(O)C5(C)C(C7=CC(=O)OC7)CCC65O)C4)OC3C)OC2C)CC(O)C1O (stereo not drawn)
Potency [10]: inactive
Potency [14]: inactive
Potency [15]: inactive
Potency [16]: 0.214 µM (active)

O=C(OCc1cc(=O)n2nc(C3CC3)sc2n1)c1cccc(NC(=O)c2ccccc2Cl)c1
Potency [10]: inactive
Potency [16]: inactive
